Measured values taken from PubChem BioAssay.
Active and inactive are the calls of the source.

Experiment: HepG2 liver cancer cell viability effects, profiling panel, resazurin fluorescence, 24 h, PK04 Diversity Set (AID 1172); also: test concentration not given here
Settings: higher = more signal
For OCCCC1=CC(C2CC2)N(Cc2cccc(OC(F)(F)F)c2)CC1 (centres undefined), the z-score was 0.702.
CCOc1cc(C(O)C2C=CC3C(=O)N(c4ccccc4)C(=O)C3N2Nc2ccc(C(C)C)cc2)ccc1O (centres undefined) gave a z-score of -1.14.
With CO[C@H]1O[C@H](CO)[C@@H](OC(=O)Nc2ccccc2)[C@@H]2OC(=O)[C@@H](Cc3ccc4ccccc4c3)C/C=C/C[C@H](Cc3ccc4ccccc4c3)C(=O)O[C@@H]12 the z-score was -1.72.
Molecule CCOC(=O)C[C@H]1[C@H](OC(=O)c2ccc(C(=O)c3ccccc3)cc2)[C@@H](NC(=O)Cc2ccc(OC)cc2)c2cc(OCCCO)ccc2N1C(=O)c1ccc2ccccc2n1 has a z-score of -0.0666.
Work on C=CC[C@]1(C(=O)N2CCOCC2)N=C(c2ccc(OCCCO)cc2)O[C@H]1c1ccccc1N=[N+]=[N-] yielded a z-score of 0.101.
Work on NC(=O)[C@@H]1[C@H]2C(=O)O[C@H](c3ccccc3)[C@H](c3ccccc3)N2[C@H](c2ccc(O)cc2)[C@@]12C(=O)Nc1ccc(C#CC3=CCCCC3)cc12 yielded a z-score of -0.712.
In the case of COCCCNC(=O)[C@]1(Cc2ccccc2)N=C(c2ccc(OCCCO)cc2)O[C@@H]1c1ccccc1CN=[N+]=[N-], the z-score is reported as -0.316.
In the case of CC(C)(C)OC(=O)CC[C@]1(C(N)=O)N=C(c2ccc(OCCCO)cc2)O[C@H]1c1ccccc1, the z-score is reported as -0.49.
O=C1C2C=CC(C(O)C=Cc3ccc([N+](=O)[O-])cc3)N(Nc3ccccc3F)C2C(=O)N1c1ccccc1 (centres undefined) showed a z-score of -0.964.
With C=C(CCCC)/C(=C/C[C@@H](OC(C)=O)c1ccccc1OCCO)c1cc(C(=O)OC)ccc1OC the z-score was 0.937.
With O=C1C2C=CC(C(O)c3ccc(F)cc3)N(Nc3ccc([N+](=O)[O-])cc3)C2C(=O)N1c1ccccc1 (centres undefined) the z-score was 0.349.
With CC(=O)NCCCC[C@@H]1NC(=O)[C@H]2C[C@@H](C(=O)O)[C@@H](c3ccc(O)cc3)N2C1=O the z-score was 0.273.
Work on COc1ccc([Si](C)(C)[C@H]2[C@H](CCn3cc([C@H](O)c4ccccc4)nn3)O[C@@]3(C(=O)N(C)c4ccccc43)[C@@H]2C)cc1 yielded a z-score of 0.894.

Experiment: basal S. cerevisiae growth modulation, no modifier, primary screen, OD600, strain BY4716, 24 h, basal condition (AID 1173)
Settings: OD600, 24 h, higher = more signal, called active from +8 up or from −8 down
For [N-]=[N+]=Nc1ccccc1[C@H]1OC(c2ccc(OCCCO)cc2)=N[C@@]1(Cc1ccccc1)C(=O)N1CCOCC1, the z-score was -1.33 (inactive).
For CN1C(=O)C2C=CC(C(O)c3ccccc3)N(N3CCCCC3)C2C1=O (centres undefined), the z-score was 0.429 (inactive).
In the case of C=CCC(OC(C)=O)[C@@H]1[C@@H](N(Cc2ccc(-c3ccccc3)cc2)C(=O)Cc2ccc(F)cc2)c2cc(OCCCO)ccc2N1C(=O)c1ccc2ccccc2c1 (some centres undefined), the z-score is reported as -0.458 (inactive).
For COc1cc(CO)cc(I)c1O[C@H]1C=C(C(=O)NCCO)C[C@@H](N(C(=O)c2cc3ccccc3oc2=O)C2CCCCCC2)[C@@H]1O, the z-score was -1.66 (inactive).
In the case of CCCNC(=O)[C@@]1(Sc2ccc(C)cc2)CC(=O)N(Cc2ccccc2C(F)(F)F)[C@@H]1c1ccc(CO)cc1I, the z-score is reported as -3.06 (inactive).
In the case of NC(=O)[C@@H]1[C@H]2C(=O)O[C@H](c3ccccc3)[C@H](c3ccccc3)N2[C@H](c2ccc(OCCO)cc2)[C@@]12C(=O)Nc1ccc(C#CC3=CCCCC3)cc12, the z-score is reported as 0.193 (inactive).
For COCCCNC(=O)[C@@]1(Cc2ccccc2)N=C(c2ccc(OCCCO)cc2)O[C@H]1c1ccccc1CN=[N+]=[N-], the z-score was -0.176 (inactive).
In the case of Cc1ccc(C2C3C(=O)CC4C(=O)N(c5ccccc5)C(=O)C4C3CN2S(=O)(=O)c2ccc(C)cc2)cc1 (centres undefined), the z-score is reported as 1.05 (inactive).
In the case of O=C(NC1CC1)[C@@H]1c2ccccc2C(=O)N(Cc2cc(F)cc(C(F)(F)F)c2)[C@H]1c1ccc(CO)cc1, the z-score is reported as -0.626 (inactive).
With COc1cc2c(cc1O)C(c1cccs1)N(Cc1cccc(OC(F)(F)F)c1)CC2 (centres undefined) the z-score was -3.07 (inactive).
In the case of CCOC(=O)C1=CC[C@@H](c2ccccc2)N(S(=O)(=O)c2ccc(C)cc2)[C@H]1c1ccc(CC)cc1, the z-score is reported as 1.82 (inactive).
For CN1CCC(CCCO)=CC1c1cccs1 (centres undefined), the z-score was -0.158 (inactive).
For CCCCCN1CC=CC23O[C@@H]4C=CCOC(=O)[C@@H]4[C@H]2C(=O)N(C(C)CO)[C@@H]3C1=O (some centres undefined), the z-score was -0.738 (inactive).
In the case of Cc1ccc(S[C@]2(C(=O)NCC(C)C)CC(=O)N(Cc3cc(C(F)(F)F)cc(C(F)(F)F)c3)[C@@H]2c2ccc(CO)cc2)cc1, the z-score is reported as -0.58 (inactive).
For CC1CC/C=C\[C@H]2OC34C=CCN(Cn5nnc6ccccc65)C(=O)[C@H]3N(CCCCCO)C(=O)[C@@H]4C2C(=O)O1 (some centres undefined), the z-score was 0.0153 (inactive).
In the case of COc1ccc([Si](C)(C)[C@@H]2[C@@H](CCO)O[C@]3(C(=O)N(Cc4cccc(N5CCOC5=O)c4)c4ccccc43)[C@H]2C)cc1, the z-score is reported as 2.41 (inactive).
